Test results reported in PMC7862700, “An all-to-all approach to the identification of sequence-specific readers for epigenetic DNA modifications on cytosine”.

Experiments:
Test in all cases: DAPPL (digital affinity profiling via proximity ligation, sequencing); 10 mM Tris-HCl pH 7.5, 50 mM NaCl, 1 mM DTT, 4% glycerol, room temperature, 30 min; GST-TFs on glutathione beads, 16-mer random dsDNA library, 0.1% formaldehyde crosslink after washing; high values mean tight binding
[1] = molecular target: T1, FEV (Homo sapiens, UniProt Q99581 1-238); conditions: protein: recombinant; tags: N-terminal GST; dsDNA, one strand shown
T1 sequence: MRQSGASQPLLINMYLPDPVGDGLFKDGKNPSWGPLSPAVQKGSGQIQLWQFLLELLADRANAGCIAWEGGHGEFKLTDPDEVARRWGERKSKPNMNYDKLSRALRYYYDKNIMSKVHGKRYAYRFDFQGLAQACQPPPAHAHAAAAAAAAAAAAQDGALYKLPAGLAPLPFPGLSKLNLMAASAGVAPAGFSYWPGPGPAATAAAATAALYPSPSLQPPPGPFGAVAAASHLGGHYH
In short: (§1)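 The binding signal reported is, for every hexamer, its read frequency for a factor over its read frequency for the tag-only sample. Reads came from pools of yeast-expressed, GST-fused human transcription factors on glutathione beads, barcoded with DNA and mixed with that sample, which were incubated with 200 nmole of a random double-stranded 16-mer DNA library in Tris/NaCl/DTT/glycerol buffer at room temperature for 30 min. After washing, the pools were crosslinked with 0.1% formaldehyde, proximity-ligated with BsaI/T4 ligase for 1 h at 37 °C, PCR-amplified and sequenced on an Illumina NextSeq500.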

[2] = molecular target: ETV5 (Homo sapiens, UniProt P41161 1-510); conditions: protein: recombinant; tags: N-terminal GST; dsDNA, one strand shown
Chain of ETV5 (P41161 whole entry): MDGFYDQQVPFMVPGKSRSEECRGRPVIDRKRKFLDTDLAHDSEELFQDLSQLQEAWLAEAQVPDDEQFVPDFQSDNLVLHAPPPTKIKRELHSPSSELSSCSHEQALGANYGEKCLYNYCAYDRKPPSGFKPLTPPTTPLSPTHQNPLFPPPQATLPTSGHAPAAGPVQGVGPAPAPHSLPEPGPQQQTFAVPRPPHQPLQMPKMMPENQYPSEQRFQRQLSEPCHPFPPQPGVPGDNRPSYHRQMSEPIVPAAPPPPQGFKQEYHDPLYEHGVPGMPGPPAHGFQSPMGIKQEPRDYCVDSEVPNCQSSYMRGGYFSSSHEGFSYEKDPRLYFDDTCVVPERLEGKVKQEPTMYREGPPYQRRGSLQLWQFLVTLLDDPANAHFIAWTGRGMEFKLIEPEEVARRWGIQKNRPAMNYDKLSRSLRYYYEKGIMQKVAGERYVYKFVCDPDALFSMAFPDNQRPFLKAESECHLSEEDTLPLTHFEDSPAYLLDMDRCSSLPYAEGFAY
In short: as §1

[3] = molecular target: HSF1 (Homo sapiens, UniProt Q00613 1-529); conditions: protein: recombinant; tags: N-terminal GST; chain copies: 3; dsDNA, one strand shown
Chain of HSF1 (Q00613 whole entry): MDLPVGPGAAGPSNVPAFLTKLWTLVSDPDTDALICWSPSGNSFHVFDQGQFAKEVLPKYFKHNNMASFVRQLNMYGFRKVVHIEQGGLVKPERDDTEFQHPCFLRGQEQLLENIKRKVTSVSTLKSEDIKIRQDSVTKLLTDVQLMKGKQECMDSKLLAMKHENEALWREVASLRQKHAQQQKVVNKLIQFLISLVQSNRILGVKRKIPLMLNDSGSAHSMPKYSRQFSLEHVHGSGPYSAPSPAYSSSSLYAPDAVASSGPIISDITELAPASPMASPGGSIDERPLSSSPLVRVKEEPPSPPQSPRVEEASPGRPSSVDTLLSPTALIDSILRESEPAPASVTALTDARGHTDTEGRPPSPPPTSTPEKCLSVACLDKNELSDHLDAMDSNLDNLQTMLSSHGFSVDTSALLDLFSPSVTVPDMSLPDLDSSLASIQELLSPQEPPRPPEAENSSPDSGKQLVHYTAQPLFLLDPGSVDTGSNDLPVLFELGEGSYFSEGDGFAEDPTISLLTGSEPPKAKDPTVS
In short: as §1

[4] = molecular target: T2, SPIC (Homo sapiens, UniProt Q8N5J4 1-248); conditions: protein: recombinant; tags: N-terminal GST; dsDNA, one strand shown
T2 sequence: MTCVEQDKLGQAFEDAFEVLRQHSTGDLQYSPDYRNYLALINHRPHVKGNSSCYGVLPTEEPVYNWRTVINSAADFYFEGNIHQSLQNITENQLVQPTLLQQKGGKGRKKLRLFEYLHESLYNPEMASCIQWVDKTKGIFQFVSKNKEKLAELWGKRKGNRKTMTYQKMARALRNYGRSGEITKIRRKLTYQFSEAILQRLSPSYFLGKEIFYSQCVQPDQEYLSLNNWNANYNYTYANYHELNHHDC
In short: as §1

[5] = molecular target: ELF4 (Homo sapiens, UniProt Q99607 1-663); conditions: protein: recombinant; tags: N-terminal GST; dsDNA, one strand shown
Chain of ELF4 (Q99607 whole entry): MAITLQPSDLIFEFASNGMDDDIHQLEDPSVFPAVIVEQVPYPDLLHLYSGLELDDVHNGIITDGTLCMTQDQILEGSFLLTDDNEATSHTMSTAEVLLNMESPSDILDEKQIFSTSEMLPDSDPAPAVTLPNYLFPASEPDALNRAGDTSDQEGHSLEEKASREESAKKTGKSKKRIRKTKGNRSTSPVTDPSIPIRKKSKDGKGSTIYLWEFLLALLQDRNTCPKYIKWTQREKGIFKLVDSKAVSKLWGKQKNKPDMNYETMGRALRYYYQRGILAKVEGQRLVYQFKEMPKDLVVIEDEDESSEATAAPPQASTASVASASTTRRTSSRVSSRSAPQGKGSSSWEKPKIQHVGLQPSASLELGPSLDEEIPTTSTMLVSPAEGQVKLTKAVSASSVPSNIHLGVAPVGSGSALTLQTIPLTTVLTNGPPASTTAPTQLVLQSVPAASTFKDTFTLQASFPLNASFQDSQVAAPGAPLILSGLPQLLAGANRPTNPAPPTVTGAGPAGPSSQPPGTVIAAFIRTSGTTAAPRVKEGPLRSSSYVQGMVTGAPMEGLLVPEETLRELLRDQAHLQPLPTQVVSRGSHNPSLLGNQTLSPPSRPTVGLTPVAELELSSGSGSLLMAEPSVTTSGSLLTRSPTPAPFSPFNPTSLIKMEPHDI
In short: as §1

[6] = molecular target: T3, ELK4 (Homo sapiens, UniProt P28324-2 1-405); conditions: protein: recombinant; tags: N-terminal GST; dsDNA, one strand shown
T3 sequence: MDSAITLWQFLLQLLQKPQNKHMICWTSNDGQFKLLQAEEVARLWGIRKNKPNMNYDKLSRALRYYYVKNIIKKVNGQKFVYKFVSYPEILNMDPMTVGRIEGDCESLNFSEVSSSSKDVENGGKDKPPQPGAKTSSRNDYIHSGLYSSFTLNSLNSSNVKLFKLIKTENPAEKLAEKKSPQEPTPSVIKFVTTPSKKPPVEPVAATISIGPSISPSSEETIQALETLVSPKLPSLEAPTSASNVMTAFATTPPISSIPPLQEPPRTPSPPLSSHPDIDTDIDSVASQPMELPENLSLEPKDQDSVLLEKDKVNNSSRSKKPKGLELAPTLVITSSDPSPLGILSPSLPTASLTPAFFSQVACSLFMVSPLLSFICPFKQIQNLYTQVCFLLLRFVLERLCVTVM
In short: as §1

[7] = molecular target: T4, ETV2 (Homo sapiens, UniProt O00321 1-342); conditions: protein: recombinant; tags: N-terminal GST; dsDNA, one strand shown
T4 sequence: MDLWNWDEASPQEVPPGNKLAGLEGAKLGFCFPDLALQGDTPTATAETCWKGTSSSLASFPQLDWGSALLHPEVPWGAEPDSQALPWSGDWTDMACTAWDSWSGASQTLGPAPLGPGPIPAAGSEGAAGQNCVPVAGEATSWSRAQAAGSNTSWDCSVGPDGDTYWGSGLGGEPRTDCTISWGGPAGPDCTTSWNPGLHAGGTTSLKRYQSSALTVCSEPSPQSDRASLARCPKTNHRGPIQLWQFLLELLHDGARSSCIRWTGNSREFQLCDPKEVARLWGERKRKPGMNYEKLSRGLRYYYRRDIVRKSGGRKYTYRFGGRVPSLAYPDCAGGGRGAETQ
In short: as §1

[8] = molecular target: T5, ELF3 (Homo sapiens, UniProt P78545 1-371); conditions: protein: recombinant; tags: N-terminal GST; dsDNA, one strand shown
T5 sequence: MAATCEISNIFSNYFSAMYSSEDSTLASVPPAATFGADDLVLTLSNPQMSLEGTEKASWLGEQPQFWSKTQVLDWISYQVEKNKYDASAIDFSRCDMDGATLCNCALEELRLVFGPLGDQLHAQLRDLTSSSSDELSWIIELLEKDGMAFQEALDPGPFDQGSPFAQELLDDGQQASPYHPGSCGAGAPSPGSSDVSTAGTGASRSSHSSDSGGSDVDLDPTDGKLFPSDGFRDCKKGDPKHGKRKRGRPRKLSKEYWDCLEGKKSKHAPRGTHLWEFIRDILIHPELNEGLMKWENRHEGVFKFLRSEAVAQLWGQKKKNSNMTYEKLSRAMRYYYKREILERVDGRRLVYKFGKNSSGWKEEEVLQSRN
In short: as §1

[9] = molecular target: CRX (Homo sapiens, UniProt O43186 1-299); conditions: protein: recombinant; tags: N-terminal GST; dsDNA, one strand shown
Chain of CRX (O43186 whole entry): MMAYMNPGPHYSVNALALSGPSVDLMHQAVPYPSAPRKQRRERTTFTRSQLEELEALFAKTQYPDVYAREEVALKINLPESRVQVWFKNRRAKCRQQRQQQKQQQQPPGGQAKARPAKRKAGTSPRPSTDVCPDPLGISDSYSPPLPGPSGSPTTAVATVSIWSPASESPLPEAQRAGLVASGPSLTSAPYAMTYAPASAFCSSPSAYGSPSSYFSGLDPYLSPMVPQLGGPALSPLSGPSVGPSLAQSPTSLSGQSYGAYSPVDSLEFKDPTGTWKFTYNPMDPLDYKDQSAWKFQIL
In short: as §1

[10] = molecular target: ETV1 (Homo sapiens, UniProt P50549 1-477); conditions: protein: recombinant; tags: N-terminal GST; dsDNA, one strand shown
Chain of ETV1 (P50549 whole entry): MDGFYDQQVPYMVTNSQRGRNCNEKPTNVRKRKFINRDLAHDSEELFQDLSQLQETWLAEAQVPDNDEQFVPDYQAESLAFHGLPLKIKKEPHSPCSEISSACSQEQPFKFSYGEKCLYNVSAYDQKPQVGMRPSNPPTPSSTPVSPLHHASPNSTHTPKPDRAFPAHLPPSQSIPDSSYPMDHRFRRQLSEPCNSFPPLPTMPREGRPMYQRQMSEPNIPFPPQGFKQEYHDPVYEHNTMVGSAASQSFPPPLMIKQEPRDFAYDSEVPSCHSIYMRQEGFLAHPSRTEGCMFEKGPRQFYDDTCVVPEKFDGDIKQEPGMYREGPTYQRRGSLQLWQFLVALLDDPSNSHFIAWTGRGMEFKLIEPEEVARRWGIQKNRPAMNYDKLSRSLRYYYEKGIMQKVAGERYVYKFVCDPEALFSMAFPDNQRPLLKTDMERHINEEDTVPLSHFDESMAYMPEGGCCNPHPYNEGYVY
In short: as §1

[11] = molecular target: T6, ERF (Homo sapiens, UniProt P50548 1-548); conditions: protein: recombinant; tags: N-terminal GST; dsDNA, one strand shown
T6 sequence: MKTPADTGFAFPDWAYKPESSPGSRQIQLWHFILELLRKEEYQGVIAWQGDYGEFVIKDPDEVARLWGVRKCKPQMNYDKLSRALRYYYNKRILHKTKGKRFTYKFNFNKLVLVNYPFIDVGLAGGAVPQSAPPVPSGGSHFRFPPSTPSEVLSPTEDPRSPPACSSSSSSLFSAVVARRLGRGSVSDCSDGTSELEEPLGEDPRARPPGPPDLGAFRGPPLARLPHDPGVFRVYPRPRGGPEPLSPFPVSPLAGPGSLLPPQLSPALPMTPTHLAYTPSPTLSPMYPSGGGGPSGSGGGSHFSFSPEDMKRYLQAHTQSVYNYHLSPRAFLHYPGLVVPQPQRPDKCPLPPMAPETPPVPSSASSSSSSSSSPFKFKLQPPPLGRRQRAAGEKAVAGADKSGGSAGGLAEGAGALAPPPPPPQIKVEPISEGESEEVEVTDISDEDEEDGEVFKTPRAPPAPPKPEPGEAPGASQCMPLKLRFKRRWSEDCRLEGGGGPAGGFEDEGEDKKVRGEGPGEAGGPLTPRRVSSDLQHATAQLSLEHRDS
In short: as §1

[12] = molecular target: T7, ETV3L (Homo sapiens, UniProt Q6ZN32 1-361); conditions: protein: recombinant; tags: N-terminal GST; dsDNA, one strand shown
T7 sequence: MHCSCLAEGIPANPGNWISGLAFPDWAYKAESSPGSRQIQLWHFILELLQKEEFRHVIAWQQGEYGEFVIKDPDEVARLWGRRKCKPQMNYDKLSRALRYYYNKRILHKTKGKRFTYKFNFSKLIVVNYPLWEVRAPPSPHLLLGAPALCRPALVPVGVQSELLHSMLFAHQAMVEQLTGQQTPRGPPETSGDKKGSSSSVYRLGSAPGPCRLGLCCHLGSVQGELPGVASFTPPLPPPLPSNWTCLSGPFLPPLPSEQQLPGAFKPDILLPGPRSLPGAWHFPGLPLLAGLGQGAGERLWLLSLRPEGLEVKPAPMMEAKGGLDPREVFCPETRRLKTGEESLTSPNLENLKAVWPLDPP
In short: as §1

[13] = molecular target: T8, ETS2 (Homo sapiens, UniProt P15036 1-469); conditions: protein: recombinant; tags: N-terminal GST; dsDNA, one strand shown
T8 sequence: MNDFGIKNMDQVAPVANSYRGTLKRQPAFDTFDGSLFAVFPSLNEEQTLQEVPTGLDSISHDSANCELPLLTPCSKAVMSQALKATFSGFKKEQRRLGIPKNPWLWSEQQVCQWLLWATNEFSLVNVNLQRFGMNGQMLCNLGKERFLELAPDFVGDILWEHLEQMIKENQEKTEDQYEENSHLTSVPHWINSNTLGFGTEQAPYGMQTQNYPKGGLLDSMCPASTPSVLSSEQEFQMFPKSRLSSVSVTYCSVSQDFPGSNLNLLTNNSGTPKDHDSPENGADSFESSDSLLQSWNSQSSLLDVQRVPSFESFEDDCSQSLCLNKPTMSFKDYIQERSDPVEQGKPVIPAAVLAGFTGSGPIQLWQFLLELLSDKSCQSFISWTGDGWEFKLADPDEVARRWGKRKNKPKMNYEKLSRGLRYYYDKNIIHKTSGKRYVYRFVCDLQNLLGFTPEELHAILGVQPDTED
In short: as §1

[14] = molecular target: T9, SPDEF (Homo sapiens, UniProt O95238 1-335); conditions: protein: recombinant; tags: N-terminal GST; dsDNA, one strand shown
T9 sequence: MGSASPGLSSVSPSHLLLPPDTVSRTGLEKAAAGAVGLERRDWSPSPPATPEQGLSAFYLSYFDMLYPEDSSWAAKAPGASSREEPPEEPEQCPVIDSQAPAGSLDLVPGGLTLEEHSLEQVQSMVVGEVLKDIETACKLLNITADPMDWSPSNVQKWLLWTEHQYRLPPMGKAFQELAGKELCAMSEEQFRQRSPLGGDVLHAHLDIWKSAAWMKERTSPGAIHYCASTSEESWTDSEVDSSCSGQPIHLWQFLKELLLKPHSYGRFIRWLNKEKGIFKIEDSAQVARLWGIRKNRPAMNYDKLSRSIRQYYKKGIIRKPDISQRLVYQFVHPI
In short: as §1

[15] = molecular target: T10, ETV7 (Homo sapiens, UniProt Q9Y603 1-341); conditions: protein: recombinant; tags: N-terminal GST; dsDNA, one strand shown
T10 sequence: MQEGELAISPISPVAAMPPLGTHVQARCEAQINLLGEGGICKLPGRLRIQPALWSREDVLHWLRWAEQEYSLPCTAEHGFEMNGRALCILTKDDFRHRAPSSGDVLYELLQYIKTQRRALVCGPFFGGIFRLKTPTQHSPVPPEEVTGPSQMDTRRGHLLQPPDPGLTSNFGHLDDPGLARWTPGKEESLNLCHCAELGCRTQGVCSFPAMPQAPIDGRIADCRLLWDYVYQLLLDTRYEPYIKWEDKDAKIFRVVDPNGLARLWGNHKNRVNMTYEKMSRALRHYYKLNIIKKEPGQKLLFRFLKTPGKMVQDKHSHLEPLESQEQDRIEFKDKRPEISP
In short: as §1

[16] = molecular target: T11, ELF5 (Homo sapiens, UniProt Q9UKW6-2 1-255); conditions: protein: recombinant; tags: N-terminal GST; dsDNA, one strand shown
T11 sequence: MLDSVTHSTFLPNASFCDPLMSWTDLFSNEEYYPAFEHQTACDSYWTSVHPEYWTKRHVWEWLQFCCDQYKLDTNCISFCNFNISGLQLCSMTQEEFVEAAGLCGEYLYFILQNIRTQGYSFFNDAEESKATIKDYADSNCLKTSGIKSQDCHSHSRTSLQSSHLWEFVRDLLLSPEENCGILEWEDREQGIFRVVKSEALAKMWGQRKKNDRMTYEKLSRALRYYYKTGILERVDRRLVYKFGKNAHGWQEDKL
In short: as §1

[17] = molecular target: T12, ETV3 (Homo sapiens, UniProt P41162-2 1-143); conditions: protein: recombinant; tags: N-terminal GST; dsDNA, one strand shown
T12 sequence: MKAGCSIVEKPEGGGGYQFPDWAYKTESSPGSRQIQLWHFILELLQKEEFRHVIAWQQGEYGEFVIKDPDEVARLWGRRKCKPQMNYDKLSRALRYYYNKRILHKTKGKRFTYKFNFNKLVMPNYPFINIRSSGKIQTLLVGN
In short: as §1

[18] = molecular target: ETV6 (Homo sapiens, UniProt P41212 1-452); conditions: protein: recombinant; tags: N-terminal GST; dsDNA, one strand shown
Chain of ETV6 (P41212 whole entry): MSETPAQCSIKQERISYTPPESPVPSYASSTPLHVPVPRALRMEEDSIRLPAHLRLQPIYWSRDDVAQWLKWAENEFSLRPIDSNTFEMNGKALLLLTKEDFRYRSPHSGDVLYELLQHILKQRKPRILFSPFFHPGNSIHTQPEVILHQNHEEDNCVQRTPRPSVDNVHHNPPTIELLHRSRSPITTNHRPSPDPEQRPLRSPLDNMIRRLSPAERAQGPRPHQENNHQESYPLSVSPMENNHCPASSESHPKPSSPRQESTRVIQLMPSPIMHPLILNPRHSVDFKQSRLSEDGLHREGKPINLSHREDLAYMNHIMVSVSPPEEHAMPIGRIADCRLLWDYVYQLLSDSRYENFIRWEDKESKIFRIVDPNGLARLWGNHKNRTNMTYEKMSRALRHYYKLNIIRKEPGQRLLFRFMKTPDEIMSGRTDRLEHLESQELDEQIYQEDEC
In short: as §1

Sequence	binding signal [1]	binding signal [2]	binding signal [3]	binding signal [4]	binding signal [5]	binding signal [6]	binding signal [7]	binding signal [8]	binding signal [9]	binding signal [10]	binding signal [11]	binding signal [12]	binding signal [13]	binding signal [14]	binding signal [15]	binding signal [16]	binding signal [17]	binding signal [18]
AATTAA	1.14 fold enrichment (6-mer frequency, TF over GST control)	1.29 fold enrichment (6-mer frequency, TF over GST control)	1.74 fold enrichment (6-mer frequency, TF over GST control)	1.24 fold enrichment (6-mer frequency, TF over GST control)	1.26 fold enrichment (6-mer frequency, TF over GST control)	1.26 fold enrichment (6-mer frequency, TF over GST control)	1.2 fold enrichment (6-mer frequency, TF over GST control)	1.24 fold enrichment (6-mer frequency, TF over GST control)	2.5 fold enrichment (6-mer frequency, TF over GST control)	1.26 fold enrichment (6-mer frequency, TF over GST control)	1.31 fold enrichment (6-mer frequency, TF over GST control)	1.2 fold enrichment (6-mer frequency, TF over GST control)	1.24 fold enrichment (6-mer frequency, TF over GST control)	1.17 fold enrichment (6-mer frequency, TF over GST control)	1.2 fold enrichment (6-mer frequency, TF over GST control)	1.23 fold enrichment (6-mer frequency, TF over GST control)	1.25 fold enrichment (6-mer frequency, TF over GST control)	1.32 fold enrichment (6-mer frequency, TF over GST control)
ATTATT	1.15 fold enrichment (6-mer frequency, TF over GST control)	1.17 fold enrichment (6-mer frequency, TF over GST control)	1.8 fold enrichment (6-mer frequency, TF over GST control)	1.2 fold enrichment (6-mer frequency, TF over GST control)	1.24 fold enrichment (6-mer frequency, TF over GST control)	1.23 fold enrichment (6-mer frequency, TF over GST control)	1.11 fold enrichment (6-mer frequency, TF over GST control)	1.1 fold enrichment (6-mer frequency, TF over GST control)	2.37 fold enrichment (6-mer frequency, TF over GST control)	1.29 fold enrichment (6-mer frequency, TF over GST control)	1.11 fold enrichment (6-mer frequency, TF over GST control)	1.17 fold enrichment (6-mer frequency, TF over GST control)	1.16 fold enrichment (6-mer frequency, TF over GST control)	1.11 fold enrichment (6-mer frequency, TF over GST control)	1.25 fold enrichment (6-mer frequency, TF over GST control)	1.15 fold enrichment (6-mer frequency, TF over GST control)	1.18 fold enrichment (6-mer frequency, TF over GST control)	1.13 fold enrichment (6-mer frequency, TF over GST control)
